The list is not random: actives were taken first. Their share in the collection is about 1.6%.
CendR NRP1 mod: modulators of CendR peptide binding to human neuropilin-1. hit rate 0.85% among 360,000. FAM-RPARPAR peptide binding to NRP-1, fluorescence polarization. inhibition, % at 25 µM. AID 602438;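 active = inhibition or corrected inhibition above about 18%, plus a signal ratio from 0.5 to 1.5, limit read from the data, passing the limit was not always enough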
PKA-R2B activ: PKA-R2B complex activation; P22694+P31323; PKA-R2B holoenzyme dissociation, Cy5-IP20 fluorescence polarization; R2B truncated from residue 108, S112A mutant; 0% DMSO only, 100% 113 µM cGMP; activation, % at 11.4 µM; hit rate 0.079% among 340,000;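 active = activation above a cutoff set at the mean over all compounds plus 3 SD, cut at about 18% in these data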;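 note: higher means more holoenzyme dissociation and a rise in polarization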
PKA-R1A activ: activates the PKA-R1A holoenzyme complex; hit rate 0.083% among 340,000; activation, % at 11.4 µM; P00514+P68181; PKA-R1A dissociation, Cy5-IP20 fluorescence polarization; scaled: DMSO 0%, 113 µM cGMP 100%;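 active = percent activation above the mean of all tested compounds plus 3 SD, cut at about 19% in these data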;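 note: higher means more PKAc released from R1A so a rise in polarization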
ATG4B inh: blocks human ATG4B protease cleavage of LC3 substrate; Q9Y4P1; ATG4B cleavage of LC3-PLA2, NBD-HPC fluorescence, 1 h; inhibition, % at 8.33 µM; hit rate 0.51% among 340,000; AID 504462; in the data active = inhibition above about 40%
VLA-4 inh: inhibition in a human VLA-4 binding assay; P13612; VLA-4 expressing cells, ligand binding flow cytometry; inhibition, % (about 7 µM as worked out from the volumes in the protocol); hit rate 0.2% among 330,000; AID 2557; in the data active = inhibition above about 50%
* marks the source's active call; other numbers are inactive results; x = no result given.

SMILES	CendR NRP1 mod	PKA-R2B activ	PKA-R1A activ	ATG4B inh	VLA-4 inh
O=C(NCCc1nc2ccccc2[nH]1)c1ccco1	-3	-4	0	7	6
O=C(C(=O)N1CCN(c2cccc(Cl)c2)CC1)c1cn(CC(=O)N2CCOCC2)c2ccccc12	32*	2	-1	-14	6
CC12CNCC(C)(CN(C(c3ccccc3)c3ccccc3)C1)C2	31*	-4	-17	25	1
O=C1COc2ccc(S(=O)(=O)Nc3ccc(F)cc3)cc2N1	1	-6	-10	0	10
COc1ccc(NC(=O)C2C(=O)NC3(C)CC2c2ccccc2O3)cc1 (stereo not drawn)	33*	-4	0	-6	-3
CCC(C)n1c(=S)[nH]c2ccccc2c1=O (stereo not drawn)	28*	-5	-2	4	12
CCC(c1nnnn1-c1ccc2c(c1)OCCO2)N1CCN(c2ccc(C)cc2)CC1 (stereo not drawn)	-10	x	x	x	x
COCCNC(=O)/C(C#N)=C/c1cc(C)n(-c2ccc(C)cc2)c1C	27*	-10	-10	5	0
C/C=C/c1cccc(-c2nc(C(=O)N3CCCCC3)cc3c2[C@H](CCO)N(C(=O)NC(C)C)C3)c1	22*	x	x	x	x
CCN(C(=O)Cn1c(=O)oc2ccccc21)c1cccc(C)c1	1	10	7	5	7
CCCCNC(=O)C1(C)CCCCN1C(=O)c1cc(-c2ccccc2)cs1 (stereo not drawn)	-2	x	x	x	x
COc1ccc(S(=O)(=O)N(C)Cc2ccc3c(c2)OCCO3)cc1	9	-4	-1	4	-1
O=C1C2C3CCC(C3)C2C(=O)N1c1ccc(OS(=O)(=O)c2ccccc2)cc1 (stereo not drawn)	2	-3	3	-4	4
COc1ccc(C(=O)N2c3ccccc3C(=O)OC2c2ccc3c(c2)OCO3)cc1 (stereo not drawn)	21*	-17	-7	-15	-5
CCOc1ccccc1NC(=O)C(=O)N/N=C/c1cc(Br)ccc1O	-14	-10	-1	1	-3
O=C(Nc1nnc(C2CC2)s1)c1cccs1	25*	7	-1	-5	4
CC(OC(=O)C1=COCCO1)C(=O)Nc1cc(S(=O)(=O)N2CCCCC2)ccc1Cl (stereo not drawn)	23*	-1	-3	-2	18
O=c1cc(-c2cccc(Br)c2)nc(-c2ccccc2F)o1	2	-15	-1	46*	19
CC(C)NC(=O)c1cc(C2CCCCN2C(=O)c2ccc(C(C)C)cc2)on1 (stereo not drawn)	7	x	x	x	x
Cc1nc2ccc(CN(C)c3ccc(C(=O)N[C@@H](CCC(=O)O)C(=O)O)s3)cc2c(=O)[nH]1	x	x	x	x	52*
CCc1cc(=O)oc2cc(OC(C)C(=O)NCc3ccccn3)ccc12 (stereo not drawn)	10	7	5	-3	10
CSCCC(NS(=O)(=O)Cc1ccccc1)C(=O)NNc1ccccc1 (stereo not drawn)	9	x	x	x	x
Cn1c(COc2ccc(F)cc2)nc2ccccc21	23*	1	-1	-4	4
CSc1ncccc1C(=O)OCC(=O)NC1CCCC1	16	0	10	-14	7
CC(C)CSc1nc(N)nc2c1ncn2C1OC(CO)C(O)C1O (stereo not drawn)	3	-5	-3	0	x
SMILES	CendR NRP1 mod	PKA-R2B activ	PKA-R1A activ	ATG4B inh	VLA-4 inh
O=C(NC(c1ccc(Cl)cc1)c1ccsc1)C1CCN(Cc2cccc(Cl)c2)CC1 (stereo not drawn)	-3	x	x	x	x
CC(C)NC(=S)N/N=C/c1cccnc1	37*	-2	8	-7	4
COc1cccc(CN(C)S(=O)(=O)c2ccc3c(c2)OCCO3)c1	19*	-4	7	-4	x
O=C1Nc2ccccc2C12OCCO2	35*	-12	-12	2	1
CC(=O)Nc1ccc(C(=O)N2CCCCC2c2cc(C(=O)NC(C)C)no2)cc1 (stereo not drawn)	44*	x	x	x	x
C=CCn1c(SCC(=O)N2c3ccccc3Sc3ccccc32)nnc1-c1ccco1	4	-2	1	-2	-3
N#CC(c1ccc(N)cc1)C(CC(=O)c1ccccc1)c1ccccc1 (stereo not drawn)	15	-1	3	x	x
O=C(Cc1ccccc1)NCC(=O)N1CCN(c2ccccc2)CC1	27*	-4	-4	0	4
CC(=O)N1CCC(O)(c2ccc3c(c2)OCO3)CC1	22*	5	-8	-2	11
CC(C)(C)NC(=O)NC(=O)CSc1cccc(C(F)(F)F)c1	-2	-6	-11	1	-4
COc1ccc(/C=C/C(=O)OCC(=O)Nc2ccc3c(c2)OCO3)cc1	21*	-10	-3	1	6
COc1ccc(CNS(=O)(=O)c2ccc(C)cc2)cc1	28*	-1	-11	-3	-5
Cc1cc(C)c(S(=O)(=O)c2ccccc2Cl)c(=O)[nH]1	1	-4	1	-2	13
O=C(O)c1ccc(C(=O)Nc2cccc3ccccc23)c(C(=O)O)c1	25*	-5	-2	0	10
CC1=C(C(=O)N(C(C)C)C(C)C)CC(CC(=O)NC2CC2)C(=O)N1Cc1ccc(F)cc1 (stereo not drawn)	2	x	x	x	x
COc1ccc(N(C(=O)c2cccnc2)S(=O)(=O)c2cccc([N+](=O)[O-])c2)cc1	0	-4	7	-4	2
Cc1cc(Cl)ccc1OCC(=O)NNC(=O)C1CCCO1 (stereo not drawn)	25*	5	3	4	0
CC(C)(CO)Cc1cc(C(C)(C)C)c(O)c(C(C)(C)C)c1	17*	-11	-10	0	9
O=C(Nc1ccc(F)cc1)C(c1cc2ccccc2o1)N1CCN(c2ccncc2)CC1 (stereo not drawn)	-8	x	x	x	x
Cc1ccc(SC[C@H](c2ccccc2)N2CCN(CC(C)C)CCC2=O)cc1	33*	1	3	-6	x
CC(C)[C@@H]1Cc2[nH]n(C)c(=O)c2[C@H](c2ccc(Cl)cc2)O1	-20	x	x	x	x
CCOc1ccc(NC(=O)COc2ccc(C(=O)NCC3CCCO3)cc2OC)cc1 (stereo not drawn)	8	3	0	-14	13
CC(=O)Oc1cc2cccc(OC(C)=O)c(=O)c2c(OC(C)=O)c1OC(C)=O	30*	-10	5	-26	28
COc1cc(CN2CC(=O)N(c3ccc(C)cc3)C2=S)cc(OC)c1OC	-15	-10	-8	-9	20
O=C(NCCCN1CCOCC1)c1ccc2c(=O)n(-c3ccc(F)c(Cl)c3)c(=S)[nH]c2c1	24*	-6	0	-3	4
